Compound activity as filed in PubChem.
aSyn 5UTR act: Activators working through SNCA 5'UTR binding (MLPCN). alpha-synuclein 5'UTR reporter, activators screen. activity score, % (tested at 7.5 µM), hits read low. actives 7.1% (n = 300,000). AID 1814; in the data active = activity score below about -60%
Numbers without * were called inactive. The list is a sample of the results.

SMILES	aSyn 5UTR act
CC1Cc2cc(-c3csc(N)n3)ccc2O1 (stereo unspecified)	-95*
C=CCS/C(=N\n1cnc2ccccc2c1=O)N1CCCCC1	-86*
COc1ccc2cc(-c3cc(C(=O)OCC(=O)Nc4c(C)n(C)n(-c5ccccc5)c4=O)c4ccccc4n3)ccc2c1	52
O=C(NCCc1ccccc1)c1ccc(NS(=O)(=O)c2ccc3[nH]c(=O)[nH]c3c2)cc1	-72*
C/C(=N\Nc1nc2ccccc2[nH]1)c1ccccn1	87
O=C(NCc1ccco1)c1cc(-c2cccs2)on1	-297*
COc1ccc(C)cc1Nc1nc(N)c2ccccc2n1	-102*
CCc1nc(SCc2ccc(OCC(C)C)cc2)n[nH]1	-102*
C#CC(=O)N(c1cccc(OC)c1)C(C(=O)NC1CCCC1)c1cccs1 (stereo unspecified)	92
O=[N+]([O-])c1cccc(/C=C/c2ccc3cccc(O)c3n2)c1	-82*
CC(C)C[C@@H](CSc1ccc(Br)cc1)N1CCN(CC(C)C)CCC1=O	-148*
CC(=O)c1ccc(N/C=C\C(=O)c2ccc(C)cc2)cc1	-211*
O=C1OC2(CCCCC2)OC(=O)C1=CNc1ccc2c(c1)OCO2	-83*
COc1cc(/C=C2/C(=N)N3N=C(CC(=O)N4CCOCC4)SC3=NC2=O)ccc1OCc1ccc(F)cc1	-102*
O=[N+]([O-])c1ccc(O)c(C2=NNC(c3ccccc3F)C2)c1 (stereo unspecified)	-122*
COc1ccc(-c2cn3ccccc3n2)cc1[N+](=O)[O-]	-162*
CCCCOc1ccccc1NC(=O)Cn1c(-c2nonc2N)nc2ccccc21	124
CC(C)c1ccc(NCCC(=O)c2cccs2)cc1	-217*
Cc1ccc2nc(NC(=O)COC(=O)c3ccccn3)sc2c1	-109*
CC(C)c1ccc2nc(N)sc2c1	-107*
c1ccc(CSc2nccc(-c3ccco3)n2)cc1	-82*
Cc1sc(NC(=O)Nc2ccccc2)c(C(N)=O)c1C	-161*
COC(=O)N/N=C\C=C\c1ccc2c(c1)OCO2	-134*
O=C(CSC1=NCCS1)Nc1nc2c(s1)CCCC2	-104*
Cc1ccc(Cl)c2c(N=Nc3ccccc3)c(O)[nH]c12	-170*
SMILES	aSyn 5UTR act
COc1ccc(CNc2cc(C)ccn2)cc1	-104*
CCCN(CCC)c1ncnc2c1cnn2-c1ccc(OC)cc1	-77*
Clc1cccc(N/N=C/c2ccncc2)c1	-117*
O=C(CNc1ccccc1)Nc1ccc(F)cc1	-118*
COc1cc(/C=C/c2nnc3c4ccccc4ncn23)cc(OC)c1OC	-80*
OCc1ccc(O)c2ncccc12	66
CCOc1ccc(NC(=O)c2ccccn2)cc1	104
O=C(NCCc1ccccc1)c1cccs1	-94*
COC(=O)Cn1ncn2c(cc3oc(C)cc32)c1=O	-118*
CCOC(=O)c1sc(=NC(=O)c2ccc(Cl)s2)n(C)c1C	-194*
O=C(Nc1ccc(-c2nc3ncccc3o2)cc1)c1ccc(Br)o1	-103*
Clc1ccc(-c2csc(Nc3ccccc3)[n+]2Cc2ccco2)c(Cl)c1	-269*
COc1cccc(NC(=O)Nc2ccccc2SC)c1	-72*
CCN(CC)CC(=O)Nc1scc2c1c(=O)oc1ccccc12	-124*
Cc1cc(C)nc(Nc2n[nH]c(-c3ccccc3Cl)n2)n1	-141*
Cc1ccc(/C=C2\SC(=S)N(CCCC(=O)Nc3ccccc3C(=O)O)C2=O)cc1	68
COc1ccc(Nc2nc(N3CCCC3)nc3ccccc23)c(OC)c1	-81*
COc1ccc(CC(=O)Nc2ccc(-c3cn4ccc(C)cc4n3)cc2)cc1	-110*
COc1cc(OC)cc(C(=O)Nc2ccc3c(c2)OCCO3)c1	-123*
COc1ccc(/C=C/c2cc(=O)c3cc(Cl)ccc3o2)cc1	-253*
COc1ccc(-c2nnc(-c3ccc(C)cc3)o2)cc1	-103*
O=C(NCc1cccnc1)NC1(C(F)(F)F)Oc2ccccc2O1	-66*
CCc1c(C(=O)Nc2ccc(C)c(C)c2)[nH]c(C)c1C(C)=O	-146*
Cc1nn(-c2ccccc2)c(Cl)c1/C=N/NC(=O)OC(C)(C)C	-131*
O=C(Nc1nc2ccccc2[nH]1)c1ccccc1O	-74*
SMILES	aSyn 5UTR act
O=C(NCc1ccc2c(c1)OCO2)Nc1cccc(Cl)c1	-127*
COCCNC(=O)c1ccc2c(Cl)c3c(nc2c1)CCC3	-145*
COCCNC(=O)Cn1nc(-c2ccccc2OC)ccc1=O	-62*
O=C(COc1ccccc1[N+](=O)[O-])Nc1ccc2c(c1)OCO2	-133*
CCOC(=O)Nc1nc(-c2ccccc2)c(C(=O)c2ccccc2)s1	117
CC(C)CC[n+]1ccccc1/C=C/c1ccc(N(C)C)cc1	79
N#CC1=C2C=Cc3ccccc3N2CCCC1=O	-74*
CCN(CC)S(=O)(=O)c1ccc(C)c(C(=O)Oc2cccc(-c3cnc4ccccc4n3)c2)c1	-178*
CCOc1ccc2c(c1)OC(c1ccc(C)cc1)(C(F)(F)F)NC2=O (stereo unspecified)	96
COc1ccc(N=C2S/C(=C\c3ccc(Cl)c([N+](=O)[O-])c3)C(=O)N2CCN(C)C)cc1	81
COc1cc(OC)cc(C(=O)NNC(=O)c2ccccn2)c1	73
COC(=O)c1ccccc1NC(=O)NCCc1ccccc1OC	-134*
O=C(NCc1ccccc1)c1c[nH]c2cc3c(cc2c1=O)OCCO3	-183*
Cc1cc(C)c2nc(N3CCCC(C(=O)NCCN4CCOCC4)C3)sc2c1 (stereo unspecified)	-74*
O=C(CCSc1ccccc1)N1CCN(c2ccccc2)CC1	-137*
O=C(N/N=C/C(Br)=C/c1ccccc1)c1cc(-c2ccco2)[nH]n1	-62*
Cc1ccccc1OCC(=O)OCC(=O)c1ccc(OCc2ccccc2)cc1	-112*
CCSc1nc(-c2ccccc2)nc(C(Cl)Cl)n1	123
c1ccc(-c2noc(COc3ccc4c(c3)OCO4)n2)cc1	-192*
O=c1c(C=NCCN2CCNCC2)c(-c2ccccc2)[nH]n1-c1ccc([N+](=O)[O-])cc1	-94*
COc1ccccc1NC(=O)c1cc2ccccc2o1	-92*
Cc1ccc(C2CC(c3ccccc3)=NN2C(=S)Nc2ccccc2)o1 (stereo unspecified)	-65*
Cc1ccccc1NC(=S)c1nc2ccccc2[nH]1	-145*
S=c1nc(-c2ccccc2)oc2c1CCCC2	-144*
S=C(NCc1ccco1)Nc1ccc(Cl)cc1Cl	-108*
SMILES	aSyn 5UTR act
COc1ccc(C2C(O)C(c3c[nH]c4ccccc34)=NN2C(=O)CCl)cc1 (stereo unspecified)	108
CC(C)Oc1ccc(C(=O)NC(=S)N2CCOCC2)cc1	-79*
CC(=O)c1ccc(NC(=O)c2cc3ccccc3o2)cc1	-128*
C/C(=N\Nc1nc2ccccc2[nH]1)c1ccc2c(c1)OCCO2	-88*
O=C(Nc1ccc(-c2cn3ccsc3n2)cc1)C1CCCC1	-95*
COC(=O)c1sccc1NC(=O)c1cc2c(s1)CCCC2	-133*
COC(=O)CSc1nc2cc(C)ccc2cc1C#N	-189*
